These results are taken from PubChem BioAssay (NCATS).

The nature of assay [1]: qHTS drug screen for cell cycle checkpoint inhibitors in PARPi-resistant BRCA-mutant ovarian cancer cell lines. (AID 1963452; calls by dose curve). The conditions noted are these: PEO1/OlaR viability, CellTiter-Glo luminescence, 96 h, stronger effect = lower value. An outline of the steps: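 PEO1, PEO4 and PEO1/OlaR ovarian cancer cells, 600 per well, exposed 96 h at 37C to a dilution series. Viability read by CellTiter-Glo luminescence, normalized to DMSO and empty wells; activity summarized as Z-AUC.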

Assay [2] in a line: qHTS profiling for inhibitors of Plasmodium falciparum proliferation (AID 504749). Also: potency is read from the fitted curve at half-maximal effect.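 As to activity, negative = inhibition: 0% = DMSO vehicle and full inhibition = artemisinin control.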 As to all read-outs here: nearly all actives have a fitted effect of over 60% in size. The conditions noted are these: P. falciparum in erythrocytes, SYBR Green DNA, 72 h; for activity, negative = inhibition: at 28.7 µM (top of the series). The essentials:
(§1)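 Three-day growth assay of blood-stage parasites in erythrocytes (0.3% parasitemia, 2.5% hematocrit) at 37 C, 5% CO2, quantified by SYBR Green DNA staining after overnight detergent lysis.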

Assay [3] has as its system 3D7. The description is as above. Particulars: P. falciparum in erythrocytes, SYBR Green DNA, 72 h; series mostly up to 28.7 µM. The essentials: as §1
For assay [4], the system named is 7G8. The assay is described as above. Particulars: P. falciparum in erythrocytes, SYBR Green DNA, 72 h; series mostly up to 28.7 µM. An outline of the steps: as §1
Assay [5] deals with AA1029. The description is as above. Particulars: P. falciparum in erythrocytes, SYBR Green DNA, 72 h; series mostly up to 28.7 µM. An outline of the steps:
as §1

Assay [6] has as its system AS120. Described as above. Particulars: P. falciparum in erythrocytes, SYBR Green DNA, 72 h; series mostly up to 28.7 µM. An outline of the steps: as §1
For assay [7], the system named is ATS189. The assay is described as above. Particulars: P. falciparum in erythrocytes, SYBR Green DNA, 72 h; series mostly up to 28.7 µM. An outline of the steps:
as §1

Assay [8] deals with ATS95. The description is as above. Particulars: P. falciparum in erythrocytes, SYBR Green DNA, 72 h; series mostly up to 28.7 µM. An outline of the steps: as §1
For assay [9], the system named is C2A. The assay is described as above. The conditions noted are these: P. falciparum in erythrocytes, SYBR Green DNA, 72 h; series mostly up to 28.7 µM. The essentials: as §1
The test system of assay [10] is CP185. The assay is described as above. The conditions noted are these: P. falciparum in erythrocytes, SYBR Green DNA, 72 h; series mostly up to 28.7 µM. The essentials:
as §1

The test system of assay [11] is CP191. The description is as above. The conditions noted are these: P. falciparum in erythrocytes, SYBR Green DNA, 72 h; series mostly up to 28.7 µM. An outline of the steps: as §1
The subject of assay [12] is CP192. Described as above. The conditions noted are these: P. falciparum in erythrocytes, SYBR Green DNA, 72 h; series mostly up to 28.7 µM. The essentials: as §1
The subject of assay [13] is CP194. The assay is described as above. The conditions noted are these: P. falciparum in erythrocytes, SYBR Green DNA, 72 h; series mostly up to 28.7 µM. An outline of the steps: as §1
Assay [14] deals with CP201. The assay is described as above. The conditions noted are these: P. falciparum in erythrocytes, SYBR Green DNA, 72 h; series mostly up to 28.7 µM. The essentials:
as §1

Assay [15] has as its system CP211. The assay is described as above. The conditions noted are these: P. falciparum in erythrocytes, SYBR Green DNA, 72 h; series mostly up to 28.7 µM. The essentials:
as §1

Assay [16] has as its system CP217. The assay is described as above. Particulars: P. falciparum in erythrocytes, SYBR Green DNA, 72 h; series mostly up to 28.7 µM. An outline of the steps:
as §1

The test system of assay [17] is CP215. The description is as above. Particulars: P. falciparum in erythrocytes, SYBR Green DNA, 72 h; series mostly up to 28.7 µM. An outline of the steps: as §1
Assay [18] deals with CP203. Described as above. Particulars: P. falciparum in erythrocytes, SYBR Green DNA, 72 h; series mostly up to 28.7 µM. The essentials: as §1
Where [19] appears, read: measured here: PEO1 parental Z-AUC.

Records with an inconclusive call do not appear. Calls of active or inactive are those of the source. Unless noted, calls follow the shape of the dose curve; as a rule, active = well fitted inhibition curve with a large enough effect; inconclusive = small, poorly fitted or top-dose-only effect; inactive = flat fitted curve, though single readings scatter.

`CN(C)C(=O)COC(=O)Cc1ccc(OC(=O)c2ccc(N=C(N)N)cc2)cc1`: the results for the Z-AUC in assay [1], in assay [1] (setting [19]) and in assay [1] (measured here: PEO4 Z-AUC) were -0.267 (inactive), -0.623 and -0.684, respectively. Also, the activity, negative = inhibition was -4.03% (inactive) in [2] (parasite line A) and 4.45% (inactive) in [2] (parasite line B). For the same molecule, the Potency entry in assay [3], in assay [4], in assay [5], in [6], in [7] and in [8] was “inactive” each time. Further, the Potency entry in assay [9], in [10], in [11], in [12], in assay [13] and in assay [14] was “inactive” throughout. Besides, the Potency result in [15] and in assay [16] was “inactive” throughout.
Turning to `Nc1ccn([C@@H]2O[C@H](CO)[C@@H](O)C2O)c(=O)n1` (stereo partly drawn), the Z-AUC in [1] is -1.18 (inactive); in [1] (setting [19]), -1.27; in [1] (measured here: PEO4 Z-AUC), -0.431. The values for the activity, negative = inhibition in assay [2] (parasite line A) and in [2] (parasite line B) were 12.2% (inactive) and 0.749% (inactive), respectively. In addition, the Potency result in [3], in [4], in assay [5], in assay [6], in assay [7] and in [8] was “inactive” in each case. Moreover, the Potency result in assay [9], in assay [10], in assay [11], in assay [12], in assay [13] and in assay [14] was “inactive” in each case. The Potency result in assay [15], in assay [17] and in [16] was “inactive” in each case.
Turning to `CCCCC(CC)COC(=O)C(C#N)=C(c1ccccc1)c1ccccc1` (stereo not drawn), the values for the Z-AUC in [1], in assay [1] (setting [19]) and in assay [1] (measured here: PEO4 Z-AUC) were 0.188 (inactive), -0.152 and 0.0622, respectively. The Potency is 11.2 µM (active) in assay [2] (parasite line A) and 10 µM (active) in [4]. Besides, the Potency entry in assay [9], in assay [12], in [14], in assay [18] and in [15] was “inactive” in each case.
`Cc1ncc([N+](=O)[O-])n1CC(C)O` (stereo not drawn): the Z-AUC in assay [1] is 0.202 (inactive); in [1] (setting [19]), 1.06; in assay [1] (measured here: PEO4 Z-AUC) it was 0.768. Also, the activity, negative = inhibition is 11.8% (inactive) in [2] (parasite line A) and 17% (inactive) in assay [2] (parasite line B). The Potency entry in assay [3], in [4], in [5], in assay [6], in assay [7] and in assay [8] was “inactive” in each case. Besides, the Potency result in [9], in [10], in [11], in [12], in [13] and in assay [14] was “inactive” each time. In addition, the Potency result in assay [15], in assay [17] and in [16] was “inactive” in each case.
In the case of `O=c1oc2cc(O)ccc2s1`, the Z-AUC is 0.214 (inactive) in [1], 0.00456 in [1] (setting [19]) and 1.28 in assay [1] (measured here: PEO4 Z-AUC). Moreover, the activity, negative = inhibition in assay [2] (parasite line A) is -2.41% (inactive); in assay [2] (parasite line B) it was -10.3% (inactive). For the same molecule, the Potency result in [3], in assay [5], in assay [6], in assay [7], in assay [8] and in [9] was “inactive” throughout. The Potency entry in assay [10], in assay [11], in [12], in assay [13], in assay [14] and in assay [15] was “inactive” each time. Besides, the Potency result in [17] and in [16] was “inactive” each time.
Turning to `COc1ccc(C2(C#N)CCC(C(=O)O)CC2)cc1OC1CCCC1` (stereo not drawn), the Z-AUC in assay [1] is 0.982 (inactive); in assay [1] (setting [19]), 1.47; in assay [1] (measured here: PEO4 Z-AUC), 0.858. Besides, the figures for the activity, negative = inhibition in assay [2] (parasite line A) and in assay [2] (parasite line B) were 10.1% (inactive) and -9.11% (inactive), respectively. The Potency result in [3], in assay [4], in assay [5], in assay [6], in [7] and in [8] was “inactive” throughout. Besides, the Potency result in assay [9], in assay [10], in [11], in assay [12], in assay [13] and in [14] was “inactive” each time. In addition, the Potency entry in assay [15], in [17] and in assay [16] was “inactive” each time.
